Values without a mark were called inactive. Inconclusive results are not listed. The source made the active and inactive calls. The call rests on the fitted dose curve; in most records, active means well fitted curve in the direction sought with a large enough effect in the repeat runs; inconclusive means weak or mixed curves; inactive means no such curve, though single readings can be large; an effect the other way counts as inactive or inconclusive.

The nature of test [1]: qHTS RealTime-Glo MT Cell Viability Assay in HepG2 cells - 8 hour (AID 1224873). Further: nearly all actives have a fitted effect of over 55% in size. Put shortly: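 HepG2 cells (600/well) mixed with RealTime-Glo MT reagent, settled 5 h at 37 C/5% CO2 before compound addition. Nonlytic NanoLuc luminescence from viable-cell prosubstrate reduction read repeatedly during 40 h treatment at 37 C.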
A general note: qHTS replaces the single test concentration by a dilution series.

Test [2] can be described thus: qHTS RealTime-Glo MT Cell Viability Assay in HEK293 cells - 40 hour (AID 1224874). Further: nearly all actives have a fitted effect of over 50% in size. Further: potency means the concentration at half of the fitted maximal effect. As to conditions: RealTime-Glo luminescence; max response: stronger effect = lower value. Put shortly:
(§1)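 HEK293 cells mixed with RealTime-Glo reagents (NanoLuc plus cell-permeant prosubstrate) at 600 cells/well, preincubated 5 h at 37 C/5% CO2, then given 23 nL compound in DMSO. Nonlytic luminescence from viable cells was read at 0, 8, 16, 24, 32 and 40 h.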

Test [3] in a line: A CellTox Green Cytotoxicity Assay to monitor cytotoxicity in HEK293 cells - 24 hour (AID 1224875). Further: nearly all actives have a fitted effect of over 45% in size. Further: potency means the concentration at half of the fitted maximal effect. Put shortly:
(§2)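 HEK293 cells premixed with CellTox Green dye were seeded at 600 cells/well and left 5 h at 37 C/5% CO2 before pin transfer of 23 nL compound in DMSO. Fluorescence from dye bound to dead-cell DNA was read during 40 h treatment.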

A short description of test [4]: A CellTox Green Cytotoxicity Assay to monitor cytotoxicity in HepG2 cells - 16 hour (AID 1224876). Further: nearly all actives have a fitted effect of over 45% in size. Put shortly: (§3)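 HepG2 cells were seeded together with the CellTox Green dye at 600 cells/well, left 5 h at 37 C/5% CO2, then given compounds in DMSO. Fluorescence from dye bound to dead-cell DNA was read repeatedly over 40 h of treatment at 37 C.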
Test [5] can be described thus: qHTS RealTime-Glo MT Cell Viability Assay in HepG2 cells - 32 hour (AID 1224877). Further: nearly all actives have a fitted effect of over 55% in size. Put shortly: (§4)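 HepG2 cells were seeded at 600 cells/well together with NanoLuc luciferase and a cell-permeant prosubstrate, preincubated 5 h at 37 C/5% CO2, then pin-dosed with compounds in DMSO. Nonlytic luminescence from viable cells was read at each time point.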
Test [6] can be described thus: A CellTox Green Cytotoxicity Assay to monitor cytotoxicity in HepG2 cells - 24 hour (AID 1224878). Further: nearly all actives have a fitted effect of over 45% in size. Further: potency means the concentration at half of the fitted maximal effect. Put shortly:
as §3

The nature of test [7]: A CellTox Green Cytotoxicity Assay to monitor cytotoxicity in HepG2 cells - 40 hour (AID 1224879). Further: nearly all actives have a fitted effect of over 40% in size. Further: potency means the concentration at half of the fitted maximal effect. Put shortly:
as §3

The nature of test [8]: qHTS RealTime-Glo MT Cell Viability Assay in HEK293 cells - 0 hour (AID 1224880). Further: top concentration of the series differs between compounds; nearly all actives have a fitted effect of over 45% in size. Put shortly: as §1
Test [9] in a line: A CellTox Green Cytotoxicity Assay to monitor cytotoxicity in HEK293 cells - 32 hour (AID 1224881). Further: nearly all actives have a fitted effect of over 40% in size. Further: potency means the concentration at half of the fitted maximal effect. Put shortly: as §2
The nature of test [10]: A CellTox Green Cytotoxicity Assay to monitor cytotoxicity in HepG2 cells - 32 hour (AID 1224883). Further: nearly all actives have a fitted effect of over 50% in size. Further: potency means the concentration at half of the fitted maximal effect. Put shortly: as §3
Test [11] in a line: A CellTox Green Cytotoxicity Assay to monitor cytotoxicity in HEK293 cells - 8 hour (AID 1224884). Further: nearly all actives have a fitted effect of over 35% in size. Further: potency means the concentration at half of the fitted maximal effect. Put shortly:
as §2

Test [12] in a line: qHTS RealTime-Glo MT Cell Viability Assay in HepG2 cells - 16 hour (AID 1224885). Further: nearly all actives have a fitted effect of over 50% in size. Put shortly: as §4
The nature of test [13]: qHTS RealTime-Glo MT Cell Viability Assay in HEK293 cells - 24 hour (AID 1224886). Further: nearly all actives have a fitted effect of over 50% in size. Further: potency means the concentration at half of the fitted maximal effect. Put shortly:
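HEK293 cells were seeded at 600 cells/well together with NanoLuc luciferase and cell-permeant prosubstrate, preincubated 5 h at 37 C/5% CO2, then given compound in DMSO by pintool. Luminescence from viable-cell prosubstrate reduction was read repeatedly over 40 h.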

The nature of test [14]: qHTS RealTime-Glo MT Cell Viability Assay in HEK293 cells - 8 hour (AID 1224887). Further: nearly all actives have a fitted effect of over 50% in size. Further: potency means the concentration at half of the fitted maximal effect. Put shortly: as §1
Test [15] is described as follows: A CellTox Green Cytotoxicity Assay to monitor cytotoxicity in HEK293 cells - 16 hour (AID 1224888). Further: nearly all actives have a fitted effect of over 35% in size. Further: potency means the concentration at half of the fitted maximal effect. Put shortly: as §2
A short description of test [16]: qHTS RealTime-Glo MT Cell Viability Assay in HepG2 cells - 0 hour (AID 1224889). Further: nearly all actives have a fitted effect of over 50% in size. Put shortly:
as §4

The nature of test [17]: A CellTox Green Cytotoxicity Assay to monitor cytotoxicity in HepG2 cells - 8 hour (AID 1224890). Further: nearly all actives have a fitted effect of over 45% in size. Put shortly: as §3
A short description of test [18]: A CellTox Green Cytotoxicity Assay to monitor cytotoxicity in HepG2 cells - 0 hour (AID 1224882). Further: nearly all actives have a fitted effect of over 35% in size. Put shortly: as §3
Test [19] in a line: qHTS assay to identify small molecule antagonists of the estrogen receptor alpha (ER-alpha) signaling pathway using the BG1 cell line in the presence of 0.1 nM 17-beta-estradiol - cell viability counter screen (AID 1259241). Further: nearly all actives have a fitted effect of over 40% in size. Put shortly:
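VM7Luc4E2, 4,000 cells/well, phenol red-free medium + 10% charcoal-stripped FBS; 24 hr plating; cpd + 0.1 nM E2 final, 22 hr 37C/5% CO2; CellTiter-Fluor 30 min, fluorescence.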
On the % scale 0 is the no-effect control and ±100 the full control effect.

Consider `CC(=O)C=O`, for which the Potency entry in test [1], in [3], in [4], in [5], in test [6] and in [7] was “inactive” each time. Also, the Potency result in test [8], in test [9], in test [10], in [11], in [12] and in [13] was “inactive” each time. Further, the Potency entry in [14], in [15], in test [16] and in test [17] was “inactive” each time. The max response in test [2] was 3.76%.
For `CC(C)=C1CC[C@@H](C)CC1=O`, the Potency result in [1], in [3], in [4], in test [5], in test [6] and in [7] was “inactive” throughout. Besides, the Potency result in [8], in test [18], in test [10], in [11], in test [12] and in test [13] was “inactive” in each case. Moreover, the Potency entry in test [14], in test [15], in [16], in test [17] and in [19] was “inactive” in each case. Moreover, in test [2], the max response is 0.14%.
As to `CC1(C)C(=O)N(CO)C(=O)N1CO`, the Potency result in test [1], in test [5], in [6], in test [7], in test [8] and in test [10] was “inactive” throughout. The Potency result in test [12], in test [13], in [14], in test [17] and in [19] was “inactive” in each case. Further, in [2], the max response is 2.01%.
As for `O=C(Nc1ccc(Cl)c(Cl)c1)c1cc(Cl)cc(Cl)c1O`, the Potency entry in [1], in test [4], in test [8], in test [18], in test [11] and in [12] was “inactive” each time. For the same compound, the Potency result in [14], in test [15] and in [17] was “inactive” throughout. Further, the Potency in test [2] was 4.9 µM (active); in [6], 9.77 µM (active); in test [7], 8.71 µM (active); in test [10], 11 µM (active); in [13], 4.9 µM (active).
Consider `c1cc[nH]c1`, for which the Potency entry in [1], in [4], in [5], in test [6], in test [8] and in [18] was “inactive” each time. Besides, the Potency result in [10], in test [11], in test [12], in [13], in test [14] and in test [15] was “inactive” throughout. Moreover, the Potency entry in test [16] and in test [17] was “inactive” in each case. In test [2], the max response is 10.9%.
As for `Cc1c(C(=O)O)cccc1[N+](=O)[O-]`, the Potency entry in [1], in test [3], in [5], in test [6], in test [7] and in test [8] was “inactive” throughout. Besides, the Potency result in test [18], in [10], in test [11], in [12], in test [13] and in test [14] was “inactive” each time. Moreover, the Potency entry in [15], in test [16] and in test [19] was “inactive” throughout. In addition, the max response in [2] is -5.1%.
In the case of `C=CC(=C)CCC=C(C)C`, the Potency result in [1], in test [3], in test [4], in test [5], in [6] and in test [7] was “inactive” in each case. For the same compound, the Potency result in test [8], in [18], in [10], in [11], in [12] and in test [13] was “inactive” in each case. Further, the Potency entry in [14], in test [15], in test [16], in test [17] and in test [19] was “inactive” throughout. For the same compound, in [2], the max response is 8.59%.
With `Cn1cccc1`, the Potency entry in test [1], in [3], in test [4], in [5], in test [6] and in test [7] was “inactive” in each case. Besides, the Potency entry in test [8], in [10], in [11], in [12], in test [13] and in [14] was “inactive” each time. For the same compound, the Potency entry in [15], in test [16], in test [17] and in test [19] was “inactive” in each case. Also, in test [2], the max response was 10.4%.
`CCCC(CC)CCCCCCCN` (stereo not given): the Potency entry in test [1], in [5], in test [18], in test [12] and in test [17] was “inactive” throughout. For the same compound, the values for the Potency in test [2] and in test [11] were 56.3 µM (active) and 50.2 µM (active), respectively.
`CC1=CP(=O)(c2ccccc2)CC1` (stereo not given): the Potency entry in [1], in test [3], in [4], in [5], in [6] and in test [8] was “inactive” throughout. The Potency result in test [9], in [18], in test [10], in [11], in test [12] and in test [13] was “inactive” throughout. The Potency result in test [14], in test [15], in test [16], in test [17] and in [19] was “inactive” throughout. In test [2], the max response was 9.74%.
For the compound `CC(=O)Oc1ccc(C2(c3ccc(OC(C)=O)cc3)C(=O)Nc3ccccc32)cc1`, the Potency result in [1], in [3], in test [4], in [5], in test [6] and in test [7] was “inactive” throughout. Moreover, the Potency entry in [8], in [18], in [10], in test [11], in test [12] and in test [13] was “inactive” in each case. Further, the Potency result in test [14], in test [15], in test [16] and in test [17] was “inactive” throughout. In addition, in test [2], the max response was -6.95%.
With `c1cc(OCC2CO2)cc(OCC2CO2)c1` (stereo not given), the Potency result in test [1], in test [3], in test [4], in test [8], in test [9] and in [18] was “inactive” in each case. Moreover, the Potency entry in test [11], in test [12], in test [14], in [15], in test [16] and in test [17] was “inactive” each time. In addition, the Potency result in test [19] is “inactive”. Further, the Potency in [13] is 24.4 µM (active).
As to `CCCCCCCC/C=C\CCCCCCCC(=O)N(C)CC(=O)O`, the Potency result in [1], in [4], in test [5], in [8], in test [18] and in test [12] was “inactive” in each case. Also, the Potency entry in [16], in test [17] and in test [19] was “inactive” in each case. The Potency in test [3] was 34.7 µM (active); in [9] it was 34.7 µM (active); in test [11], 38.9 µM (active); in [15] it was 24.5 µM (active).
Take `CN(C)c1ccc(N=Nc2ccccc2C(=O)O)cc1`: in test [2], the max response is 2%. The Potency result in test [3], in test [4], in test [6], in test [8], in test [9] and in test [10] was “inactive” throughout. The Potency entry in test [11], in test [13], in [14], in [16], in test [17] and in [19] was “inactive” throughout.
Take `O=C(NO)c1ccccc1`: the Potency entry in [1], in test [5], in [8], in test [18], in [12] and in test [14] was “inactive” throughout. Moreover, the Potency entry in test [16] and in [19] was “inactive” in each case.
For the compound `CCCCNc1c(C(=O)OCC)c(C)nc2c1cnn2CC`, the Potency entry in test [1], in test [3], in test [4], in test [5], in test [6] and in test [8] was “inactive” in each case. The Potency result in test [9], in [18], in test [10], in test [11], in [12] and in test [15] was “inactive” in each case. In [14], the Potency is 13.4 µM (active).

The record behind these values is PubChem BioAssay (Tox21).
